In PubChem BioAssay (EPA / NIEHS):
The source made the active and inactive calls. How the source made its calls: active means hit-call score of the fitted dose curve at least 0.9, where 1 is the maximum; inactive means score below 0.9.

Experiments:
Details in all cases: mRNA level, 48 h; actives raise or lower the signal
[1] = read-out: Hypoxia-inducible factor 1-alpha (Homo sapiens) (UniProt Q16665); assay: LTEA_HepaRG_HIF1A: Life Technologies and Expression Analysis (LTEA) Assay for Hypoxia-inducible factor 1 (HIF1A) Trancription factor using HepaRG (AID 2283503)
How it was run: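 HepaRG, 48 h exposure, 8-pt half-log series from 100 uM, 0.5% DMSO vehicle, duplicates. Readout: HIF1A transcript by qRT-PCR (Fluidigm array), housekeeping-normalised. Bidirectional curve fit vs DMSO baseline.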

[2] = read-out: 3-Hydroxy-3-Methylglutaryl-CoA Synthase 2 (HMGCS2), HMGCS2 (gene 3158); assay: LTEA_HepaRG_HMGCS2: Life Technologies and Expression Analysis (LTEA) Assay for 3-Hydroxy-3-Methylglutaryl-CoA Synthase 2 (HMGCS2) using HepaRG (AID 2283504)
How it was run: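 HepaRG, plated 48 h then switched to serum-free induction media; cmpd 8-pt, max 100 uM, 1/2-log, 0.5% DMSO, n=2, 48 h. HMGCS2 mRNA by Fluidigm TaqMan qRT-PCR, ACTB/GAPDH/POLR2A norm; bidirectional fit vs DMSO.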

HGF (gene 3082) = assay: LTEA_HepaRG_HGF: Life Technologies and Expression Analysis (LTEA) Assay for Hepatocyte Growth Facto (HGF) using HepaRG (AID 2283505)
How it was run: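 Read-out is HGF transcript level by qRT-PCR, normalized to three housekeeping genes, fitted bidirectionally against 0.5% DMSO vehicle. Human HepaRG cells received test chemicals for 48 h at up to 100 uM.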

[3] = read-out: Insulin Like Growth Factor 1 (IGF1), IGF1 (gene 3479); assay: LTEA_HepaRG_IGF1: Life Technologies and Expression Analysis (LTEA) Assay for Insulin Like Growth Factor 1 (IGF1) using HepaRG (AID 2283506)
How it was run: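 Using human HepaRG liver cells, IGF1 transcript induction or suppression is measured 48 h after dosing across eight concentrations capped at 100 uM. Values derive from bidirectional concentration-response fitting with DMSO as baseline.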

[4] = read-out: Intercellular Adhesion Molecule 1 (ICAM1), ICAM1 (gene 3383); assay: LTEA_HepaRG_ICAM1: Life Technologies and Expression Analysis (LTEA) Assay for Intercellular Adhesion Molecule 1 (ICAM1) using HepaRG (AID 2283507)
How it was run: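 Readout is qRT-PCR mRNA level, normalized to three housekeeping genes and fitted bidirectionally against 0.5% DMSO vehicle. Human HepaRG cultures received compound for 48 h, top concentration 100 uM with half-log dilutions.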

[5] = read-out: Interleukin 6 (IL6), IL6 (gene 3569); assay: LTEA_HepaRG_IL6: Life Technologies and Expression Analysis (LTEA) Assay for Interleukin 6 (IL6) using HepaRG (AID 2283509)
How it was run: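 Differentiated human HepaRG cells, plated 48 h then switched to serum-free induction medium, were exposed in duplicate for 48 h to eight half-log concentrations up to 100 uM in 0.5% DMSO. IL6 mRNA measured by qRT-PCR, normalized to ACTB/GAPDH/POLR2A.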

[6] = read-out: Interleukin 6 Receptor (IL6R), IL6R (gene 3570); assay: LTEA_HepaRG_IL6R: Life Technologies and Expression Analysis (LTEA) Assay for Interleukin 6 Receptor (IL6R) using HepaRG (AID 2283510)
How it was run: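 Concentration-response in human liver HepaRG cells: eight concentrations from 100 uM downward by half-logs, 48 h exposure, 0.5% DMSO vehicle. IL6R mRNA change measured by qRT-PCR and fitted in both directions relative to vehicle.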

[7] = read-out: Potassium channel subfamily K member 1 (KCNK1), KCNK1 (gene 3775); assay: LTEA_HepaRG_KCNK1: Life Technologies and Expression Analysis (LTEA) Assay for Potassium channel subfamily K member 1 (KCNK1) using HepaRG (AID 2283511)
How it was run: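 Differentiated human HepaRG cells in serum-free induction medium were exposed in duplicate for 48 h to 8 half-log concentrations up to 100 uM in 0.5% DMSO. KCNK1 mRNA was measured by TaqMan qRT-PCR, normalized to ACTB, GAPDH and POLR2A, and fitted bidirectionally versus DMSO.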

[8] = read-out: Keratin 19 (KRT19), KRT19 (gene 3880); assay: LTEA_HepaRG_KRT19: Life Technologies and Expression Analysis (LTEA) Assay for Keratin 19 (KRT19) using HepaRG (AID 2283512)
How it was run: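 KRT19 transcript levels, measured by Fluidigm qRT-PCR against three housekeeping genes, are fitted for gain or loss of signal relative to DMSO. Human HepaRG cells receive test chemicals (top 100 uM, half-log steps, 0.5% DMSO) for 48 hours.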

[9] = read-out: JUN Transcription Factor, JUN (gene 3725); assay: LTEA_HepaRG_JUN: Life Technologies and Expression Analysis (LTEA) Assay for JUN Transcription Factor using HepaRG (AID 2283513)
How it was run: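 Human HepaRG liver cells receive test chemicals in 0.5% DMSO for 48 h across an eight-point range topping at 100 uM. Expression changes in JUN are scored in both directions against the DMSO vehicle.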

[10] = read-out: Lipase C (LIPC), LIPC (gene 3990); assay: LTEA_HepaRG_LIPC: Life Technologies and Expression Analysis (LTEA) Assay for Lipase C (LIPC) using HepaRG (AID 2283514)
How it was run: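 Differentiated human HepaRG cells in serum-free induction medium were exposed in duplicate for 48 h to eight concentrations (top 100 uM, half-log steps, 0.5% DMSO). LIPC mRNA was quantified by TaqMan qRT-PCR, normalized to ACTB, GAPDH and POLR2A, with bidirectional fitting versus DMSO.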

[11] = read-out: Lipoprotein lipase (LPL), LPL (gene 4023); assay: LTEA_HepaRG_LPL: Life Technologies and Expression Analysis (LTEA) Assay for Lipoprotein lipase (LPL) using HepaRG (AID 2283515)
How it was run: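 Differentiated human HepaRG cells in serum-free induction medium were exposed in duplicate for 48 h to eight half-log concentrations (top 100 uM) in 0.5% DMSO. LPL mRNA was quantified by TaqMan qRT-PCR, normalized to ACTB, GAPDH and POLR2A.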

[12] = read-out: MicroRNA 122 (MIR122), gene 406906; assay: LTEA_HepaRG_MIR122: Life Technologies and Expression Analysis (LTEA) Assay for MicroRNA 122 (MIR122) using HepaRG (AID 2283516); further: the transcript read is the microRNA miR-122
How it was run: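 HepaRG, 48 h exposure, 8-pt half-log from 100 uM, 0.5% DMSO; TaqMan qRT-PCR; bidirectional fit vs DMSO.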

[13] = read-out: matrix metalloproteinase-10 (MMP10), MMP10 (gene 4319); assay: LTEA_HepaRG_MMP10: Life Technologies and Expression Analysis (LTEA) Assay for matrix metalloproteinase-10 (MMP10) using HepaRG (AID 2283517)
How it was run: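 HepaRG, collagen I, ~100,000 cells/well; serum-free induction medium; 48 h exposure, duplicate, 8-pt half-log to 100 uM, 0.5% DMSO. Readout: TaqMan qRT-PCR, normalized to ACTB/GAPDH/POLR2A; bidirectional fit vs DMSO.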

MYC, MYC (gene 4609) = assay: LTEA_HepaRG_MYC: Life Technologies and Expression Analysis (LTEA) Assay for MYC using HepaRG (AID 2283518)
How it was run: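 HepaRG, ~100,000 cells/well, collagen I; 48 h plating; serum-free induction medium; 48 h dosing, duplicate, 100 uM top, half-log, 0.5% DMSO; total RNA → qRT-PCR MYC; gain/loss fit vs DMSO.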

[14] = read-out: matrix metalloproteinase-3 (MMP3), MMP3 (gene 4314); assay: LTEA_HepaRG_MMP3: Life Technologies and Expression Analysis (LTEA) Assay for matrix metalloproteinase-3 (MMP3) using HepaRG (AID 2283519)
How it was run: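 Differentiated human HepaRG cells, plated 48 h on collagen I, were exposed in duplicate for 48 h in serum-free induction medium to eight half-log concentrations up to 100 uM in 0.5% DMSO. MMP3 mRNA was quantified by TaqMan qRT-PCR, normalised to ACTB, GAPDH and POLR2A.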

[15] = read-out: Paternally Expressed 10 (PEG10), PEG10 (gene 23089); assay: LTEA_HepaRG_PEG10: Life Technologies and Expression Analysis (LTEA) Assay for Paternally Expressed 10 (PEG10) using HepaRG (AID 2283520);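 on AC50: PEG10 transcript by qRT-PCR normalised to ACTB GAPDH and POLR2A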
How it was run: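 Chemicals tested on HepaRG cells for 48 h, highest concentration 100 uM. PEG10 expression assessed by qRT-PCR relative to DMSO control.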

[16] = read-out: Nuclear factor NF-kappa-B p105 subunit (Homo sapiens) (UniProt P19838); assay: LTEA_HepaRG_NFKB1: Life Technologies and Expression Analysis (LTEA) Assay for Nuclear Factor Kappa B Subunit 1 (NFKB1) using HepaRG (AID 2283521);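 further: TaqMan qRT-PCR transcript normalised to ACTB GAPDH and POLR2A housekeeping genes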
How it was run: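 Differentiated human HepaRG cells were exposed for 48 h in serum-free induction medium to eight concentrations (top 100 uM, half-log steps, 0.5% DMSO), in duplicate. NFKB1 mRNA was measured by TaqMan qRT-PCR, normalized to ACTB/GAPDH/POLR2A, and fitted bidirectionally against DMSO.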

[17] = read-out: Protein phosphatase 2A (PPP2R4), PTPA (gene 5524); assay: LTEA_HepaRG_PPP2R4: Life Technologies and Expression Analysis (LTEA) Assay for Protein phosphatase 2A (PPP2R4) using HepaRG (AID 2283522)
How it was run: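 Gene-expression endpoint in HepaRG hepatic cells: 48 h treatment across eight half-log concentrations up to 100 uM in 0.5% DMSO. PPP2R4 mRNA by qRT-PCR, normalized to three endogenous control genes.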

[18] = read-out: Insulin-like growth factor-binding protein 1 (IGFBP1), IGFBP1 (gene 3484); assay: LTEA_HepaRG_IGFBP1: Life Technologies and Expression Analysis (LTEA) Assay for Insulin-like growth factor-binding protein 1 (IGFBP1) using HepaRG (AID 2283508)
How it was run: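 Thawed HepaRG cells are plated for 48 h, switched to serum-free induction medium, then dosed in duplicate for another 48 h (100 uM top, half-log steps). Lysates in RLT go to qRT-PCR, and gain or loss of signal is fitted relative to vehicle.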

Hypoxia-inducible factor 1-alpha (Homo sapiens), sequence (Q16665 whole entry, looked up): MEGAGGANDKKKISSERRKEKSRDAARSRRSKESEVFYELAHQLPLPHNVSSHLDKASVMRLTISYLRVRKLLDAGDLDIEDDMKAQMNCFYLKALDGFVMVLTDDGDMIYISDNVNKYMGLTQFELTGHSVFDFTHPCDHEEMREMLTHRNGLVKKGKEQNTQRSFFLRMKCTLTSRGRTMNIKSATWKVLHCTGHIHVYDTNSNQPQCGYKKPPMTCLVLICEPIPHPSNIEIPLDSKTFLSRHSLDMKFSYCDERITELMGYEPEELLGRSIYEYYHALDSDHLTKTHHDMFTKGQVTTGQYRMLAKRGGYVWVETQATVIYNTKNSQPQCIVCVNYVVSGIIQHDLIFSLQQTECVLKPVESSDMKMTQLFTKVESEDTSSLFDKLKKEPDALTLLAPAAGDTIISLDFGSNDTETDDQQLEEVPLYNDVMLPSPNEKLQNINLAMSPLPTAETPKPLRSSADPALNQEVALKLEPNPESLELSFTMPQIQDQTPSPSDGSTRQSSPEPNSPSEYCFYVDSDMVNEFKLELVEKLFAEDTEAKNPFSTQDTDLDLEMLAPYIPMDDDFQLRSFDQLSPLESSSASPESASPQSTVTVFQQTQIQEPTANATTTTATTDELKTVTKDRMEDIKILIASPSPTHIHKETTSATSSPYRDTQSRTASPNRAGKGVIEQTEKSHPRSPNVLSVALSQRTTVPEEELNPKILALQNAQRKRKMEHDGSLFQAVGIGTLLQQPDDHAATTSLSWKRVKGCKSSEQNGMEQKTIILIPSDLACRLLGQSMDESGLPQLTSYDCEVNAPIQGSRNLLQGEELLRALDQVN
Nuclear factor NF-kappa-B p105 subunit (Homo sapiens), sequence (P19838 whole entry, looked up): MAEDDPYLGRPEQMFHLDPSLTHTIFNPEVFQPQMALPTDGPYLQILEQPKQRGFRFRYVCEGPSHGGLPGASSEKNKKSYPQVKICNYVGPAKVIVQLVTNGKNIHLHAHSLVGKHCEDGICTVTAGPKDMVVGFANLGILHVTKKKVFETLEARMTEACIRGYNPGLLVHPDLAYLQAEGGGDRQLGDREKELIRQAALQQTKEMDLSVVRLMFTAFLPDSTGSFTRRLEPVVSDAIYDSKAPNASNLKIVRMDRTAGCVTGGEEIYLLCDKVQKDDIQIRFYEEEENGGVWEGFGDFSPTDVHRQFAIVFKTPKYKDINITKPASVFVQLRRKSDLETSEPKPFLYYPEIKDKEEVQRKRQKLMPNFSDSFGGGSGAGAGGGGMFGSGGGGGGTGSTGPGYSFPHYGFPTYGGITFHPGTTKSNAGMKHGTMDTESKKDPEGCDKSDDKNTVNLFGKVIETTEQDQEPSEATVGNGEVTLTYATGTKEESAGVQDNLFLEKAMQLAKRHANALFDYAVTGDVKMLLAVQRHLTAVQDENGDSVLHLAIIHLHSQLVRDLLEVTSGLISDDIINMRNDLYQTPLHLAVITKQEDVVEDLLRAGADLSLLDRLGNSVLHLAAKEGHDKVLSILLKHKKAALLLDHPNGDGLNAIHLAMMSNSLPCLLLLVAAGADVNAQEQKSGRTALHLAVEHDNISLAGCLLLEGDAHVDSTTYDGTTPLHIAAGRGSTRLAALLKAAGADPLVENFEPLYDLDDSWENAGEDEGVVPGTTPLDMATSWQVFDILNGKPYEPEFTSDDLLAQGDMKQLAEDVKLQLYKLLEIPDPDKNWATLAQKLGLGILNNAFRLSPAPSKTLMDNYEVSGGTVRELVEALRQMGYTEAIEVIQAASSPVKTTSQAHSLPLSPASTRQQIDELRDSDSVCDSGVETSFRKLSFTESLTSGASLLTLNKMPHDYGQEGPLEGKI

CC(C)[C@H](C(=O)O[C@H](C#N)c1cccc(Oc2ccccc2)c1)c1ccc(Cl)cc1
outcome [1]: inactive | outcome [2]: inactive | outcome (HGF (gene 3082)): inactive | AC50 [3]: 50 µM (active) | outcome [4]: inactive | outcome [5]: inactive | outcome [6]: inactive | outcome [7]: inactive | outcome [8]: inactive | outcome [9]: inactive | outcome [10]: inactive | outcome [11]: inactive | outcome [12]: inactive | outcome [13]: inactive | outcome (MYC, MYC (gene 4609)): inactive | AC50 [14]: 50 µM (active) | AC50 [15]: 30.3 µM (active) | outcome [16]: inactive | outcome [17]: inactive

COc1ccc(C(=CC(=O)N2CCOCC2)c2ccc(Cl)cc2)cc1OC
outcome [1]: inactive | outcome [2]: inactive | outcome (HGF (gene 3082)): inactive | AC50 [3]: 14.1 µM (active) | outcome [4]: inactive | outcome [5]: inactive | outcome [6]: inactive | outcome [7]: inactive | outcome [8]: inactive | outcome [9]: inactive | outcome [10]: inactive | outcome [11]: inactive | outcome [12]: inactive | outcome [13]: inactive | outcome (MYC, MYC (gene 4609)): inactive | outcome [14]: inactive | AC50 [15]: 4.02 µM (active) | outcome [16]: inactive | outcome [17]: inactive

CCCSP(=O)(OCC)Oc1ccc(Br)cc1Cl (configuration not stated)
outcome [1]: inactive | outcome [2]: inactive | outcome (HGF (gene 3082)): inactive | outcome [3]: inactive | outcome [4]: inactive | outcome [18]: inactive | outcome [5]: inactive | outcome [6]: inactive | outcome [7]: inactive | outcome [8]: inactive | outcome [9]: inactive | outcome [10]: inactive | outcome [11]: inactive | outcome [12]: inactive | outcome (MYC, MYC (gene 4609)): inactive | outcome [14]: inactive | outcome [15]: inactive | outcome [16]: inactive | outcome [17]: inactive
